Inconclusive results are not listed. Where a call stands in place of a potency, no number is given. Unmarked numbers belong to inactive results. Calls of active or inactive are those of the source. Unless noted, the call rests on the fitted dose curve.

One experiment deals with Peroxisome proliferator-activated receptor delta (Homo sapiens) (UniProt Q03181). Put plainly: qHTS assay to identify small molecule agonists of the peroxisome proliferator-activated receptor delta (PPARd) signaling pathway (AID 743212). Particulars: HEK293H PPARd-UAS-bla, beta-lactamase FRET ratio, 17 h; series mostly up to 62.6 µM; activation: at the top concentration. The gist of the method: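 Read-out: beta-lactamase FRET fluorescence after 2 h room-temperature incubation with LiveBLAzer B/G substrate. Cells were HEK293H carrying a UAS-bla reporter for PPARd, treated at 37 C with DMSO-dissolved compounds.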
Peroxisome proliferator-activated receptor delta (Homo sapiens), sequence (Q03181 whole entry, looked up): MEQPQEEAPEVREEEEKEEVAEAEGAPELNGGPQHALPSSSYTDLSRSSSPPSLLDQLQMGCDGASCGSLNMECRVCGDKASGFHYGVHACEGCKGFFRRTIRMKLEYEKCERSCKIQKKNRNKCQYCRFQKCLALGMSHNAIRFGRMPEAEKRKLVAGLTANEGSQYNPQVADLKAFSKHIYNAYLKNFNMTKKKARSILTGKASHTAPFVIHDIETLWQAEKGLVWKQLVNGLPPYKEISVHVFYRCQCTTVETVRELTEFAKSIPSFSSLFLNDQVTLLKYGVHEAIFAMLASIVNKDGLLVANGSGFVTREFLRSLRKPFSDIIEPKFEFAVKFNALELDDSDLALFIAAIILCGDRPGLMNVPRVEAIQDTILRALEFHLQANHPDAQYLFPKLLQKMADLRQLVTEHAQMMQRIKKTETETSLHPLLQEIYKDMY
On to `CCCCNC(=O)NS(=O)(=O)c1ccc(N)cc1`, for which the outcome was inactive.

In the case of `CCCCCCCCCCCCCCCCCC(=O)OCC(O)CO` (stereo not given), the outcome was inactive.

As for `COCC(C)N` (stereo not given), the result was inactive.

For the compound `CCCCCCCCCCCCCC(=O)OC(C)C`, the result was inactive.

Consider `N[C@@H](Cc1c[nH]c2ccccc12)C(=O)O`, for which the outcome was inactive.

In the case of `CCCCC/C(C=O)=C\c1ccccc1`, the result was inactive.

Take `C=CCOC(=O)CC(C)C`: the result was inactive.

Consider `CC(=O)c1ccc(S(=O)(=O)NC(=O)NC2CCCCC2)cc1`, for which the outcome was inactive.

In the case of `COC(=O)c1ccc(O)cc1`, the result was inactive.

Regarding `Oc1cccc(O)c1`, the outcome was inactive.

For the compound `COc1ccccc1O`, the outcome was inactive.

In the case of `CC(C)CC(C)CC(O)CC(C)C` (stereo not given), the result was inactive.

Consider `NC(=O)N1c2ccccc2C=Cc2ccccc21`, for which the outcome was inactive.

As for `O=C1CCCCCN1`, the outcome was inactive.

As to `O=c1c(-c2ccc(O)cc2)coc2cc(O)cc(O)c12`, the “activation” value was -3.85%.

As for `O=C(O)Cc1cccc2ccccc12`, the outcome was inactive.

Regarding `COc1cc(O)c(C(=O)c2ccccc2)cc1S(=O)(=O)O`, the result was inactive.

Regarding `CCCCOCCOCCOC(C)=O`, the outcome was inactive.

Regarding `Cn1cnc2c1c(=O)[nH]c(=O)n2C`, the result was inactive.

As to `COCCOCCOC`, the outcome was inactive.

As to `CCOC(=O)C(C)(C)Oc1ccc(Cl)cc1`, the outcome was inactive.

As to `CC(O)COc1ccccc1` (stereo not given), the outcome was inactive.

In the case of `Cc1cccc(C)c1O`, the outcome was inactive.

As to `COC(=O)c1ccc(C=O)cc1`, the result was inactive.

For the compound `Cc1ccc(O)c(-n2nc3ccccc3n2)c1`, the result was inactive.

On to `Cc1cccc2ccccc12`, for which the result was inactive.

For the compound `CC(=O)CCC(C)C`, the outcome was inactive.

On to `O=[N+]([O-])c1ccc(O)cc1`, for which the result was inactive.

Consider `CCCCCCCCOc1ccc(C(=O)c2ccccc2)c(O)c1`, for which the outcome was inactive.

For the compound `Cc1c(N(C)CS(=O)(=O)O)c(=O)n(-c2ccccc2)n1C`, the result was inactive.

Test system in the next experiment: not listed separately
Briefly: qHTS assay to identify small molecule antagonists of the peroxisome proliferator-activated receptor delta (PPARd) signaling pathway - cell viability counter screen (AID 743213; active means well fitted cell-killing curve with a large enough effect in the repeat runs; further: nearly all actives have a fitted effect of over 50% in size). Particulars: PPARd-bla HEK293H viability, CellTiter-Glo luminescence, 17 h; series mostly up to 62 µM; viability change, negative = cytotoxic: at the top concentration. The gist of the method:
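Same-well viability: cells pre-incubated 5 h, dosed with compound plus 300 nM L165041, kept 17 h at 37 C, FRET substrate 2 h RT, then CellTiter-Glo 30 min RT and luminescence.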
For the compound `CCCCNC(=O)NS(=O)(=O)c1ccc(N)cc1`, the Potency entry was “inactive”.

As for `CCCCCCCCCCCCCCCCCC(=O)OCC(O)CO` (stereo not given), the Potency entry was “inactive”.

As to `COCC(C)N` (stereo not given), the Potency result is “inactive”.

On to `CCCCCCCCCCCCCC(=O)OC(C)C`, for which the “viability change, negative = cytotoxic” value was 6.31%.

Turning to `N[C@@H](Cc1c[nH]c2ccccc12)C(=O)O`, the Potency result was “inactive”.

Turning to `CCCCC/C(C=O)=C\c1ccccc1`, the Potency result was “inactive”.

`C=CCOC(=O)CC(C)C`: the Potency result is “inactive”.

With `CC(=O)c1ccc(S(=O)(=O)NC(=O)NC2CCCCC2)cc1`, the Potency entry was “inactive”.

`COC(=O)c1ccc(O)cc1`: the Potency result is “inactive”.

For `Oc1cccc(O)c1`, the Potency entry is “inactive”.

As for `COc1ccccc1O`, the “viability change, negative = cytotoxic” value is 15.6% [at 80.4 µM].

For `CC(C)CC(C)CC(O)CC(C)C` (stereo not given), the “viability change, negative = cytotoxic” value is -1.71%.

Consider `NC(=O)N1c2ccccc2C=Cc2ccccc21`, for which the Potency entry was “inactive”.

For the compound `O=C1CCCCCN1`, the Potency result is “inactive”.

In the case of `O=c1c(-c2ccc(O)cc2)coc2cc(O)cc(O)c12`, the Potency entry was “inactive”.

For the compound `O=C(O)Cc1cccc2ccccc12`, the Potency result was “inactive”.

For `COc1cc(O)c(C(=O)c2ccccc2)cc1S(=O)(=O)O`, the Potency result is “inactive”.

Take `CCCCOCCOCCOC(C)=O`: the Potency entry was “inactive”.

Turning to `Cn1cnc2c1c(=O)[nH]c(=O)n2C`, the Potency entry was “inactive”.

With `COCCOCCOC`, the Potency result is “inactive”.

For `CCOC(=O)C(C)(C)Oc1ccc(Cl)cc1`, the Potency entry is “inactive”.

Turning to `CC(O)COc1ccccc1` (stereo not given), the Potency entry was “inactive”.

For `Cc1cccc(C)c1O`, the Potency entry is “inactive”.

As for `COC(=O)c1ccc(C=O)cc1`, the Potency result is “inactive”.

Regarding `Cc1ccc(O)c(-n2nc3ccccc3n2)c1`, the Potency entry is “inactive”.

Turning to `Cc1cccc2ccccc12`, the Potency entry was “inactive”.

Take `CC(=O)CCC(C)C`: the Potency entry was “inactive”.

As for `O=[N+]([O-])c1ccc(O)cc1`, the Potency entry is “inactive”.

Consider `CCCCCCCCOc1ccc(C(=O)c2ccccc2)c(O)c1`, for which the Potency result is “inactive”.

On to `Cc1c(N(C)CS(=O)(=O)O)c(=O)n(-c2ccccc2)n1C`, for which the “viability change, negative = cytotoxic” value was 23.9%.

The record behind these values is PubChem BioAssay (Tox21).
